The campaign covered roughly 1,400 compounds. About 45 (3%) were called active.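 How the source made its calls: active means half-maximal dose of signal decrease from fit no higher than ten times the top valid tested dose; inconclusive means fit invalid, or curve flat with 30 to 70% inhibition; inactive means the rest.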 Not all results are given here. Results with a measured potency or affinity are listed apart.
Each compound was assayed against Lysine-specific demethylase 4A (Homo sapiens) (UniProt O75164) (assay: JMJD2A histone demethylase inhibitors, dose response, selectivity assay for GASC-1 inhibitor project, biochemical, DELFIA europium, cherry-picked samples (AID 488840;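 further: europium signal reports the dimethyl H3K9 product detected by antibody so inhibitors lower it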)). Details: GST-JMJD2A(1-420) H3K9me3 demethylation; series mostly up to 6 µM.
Sequence of Lysine-specific demethylase 4A (Homo sapiens) (O75164 whole entry, looked up): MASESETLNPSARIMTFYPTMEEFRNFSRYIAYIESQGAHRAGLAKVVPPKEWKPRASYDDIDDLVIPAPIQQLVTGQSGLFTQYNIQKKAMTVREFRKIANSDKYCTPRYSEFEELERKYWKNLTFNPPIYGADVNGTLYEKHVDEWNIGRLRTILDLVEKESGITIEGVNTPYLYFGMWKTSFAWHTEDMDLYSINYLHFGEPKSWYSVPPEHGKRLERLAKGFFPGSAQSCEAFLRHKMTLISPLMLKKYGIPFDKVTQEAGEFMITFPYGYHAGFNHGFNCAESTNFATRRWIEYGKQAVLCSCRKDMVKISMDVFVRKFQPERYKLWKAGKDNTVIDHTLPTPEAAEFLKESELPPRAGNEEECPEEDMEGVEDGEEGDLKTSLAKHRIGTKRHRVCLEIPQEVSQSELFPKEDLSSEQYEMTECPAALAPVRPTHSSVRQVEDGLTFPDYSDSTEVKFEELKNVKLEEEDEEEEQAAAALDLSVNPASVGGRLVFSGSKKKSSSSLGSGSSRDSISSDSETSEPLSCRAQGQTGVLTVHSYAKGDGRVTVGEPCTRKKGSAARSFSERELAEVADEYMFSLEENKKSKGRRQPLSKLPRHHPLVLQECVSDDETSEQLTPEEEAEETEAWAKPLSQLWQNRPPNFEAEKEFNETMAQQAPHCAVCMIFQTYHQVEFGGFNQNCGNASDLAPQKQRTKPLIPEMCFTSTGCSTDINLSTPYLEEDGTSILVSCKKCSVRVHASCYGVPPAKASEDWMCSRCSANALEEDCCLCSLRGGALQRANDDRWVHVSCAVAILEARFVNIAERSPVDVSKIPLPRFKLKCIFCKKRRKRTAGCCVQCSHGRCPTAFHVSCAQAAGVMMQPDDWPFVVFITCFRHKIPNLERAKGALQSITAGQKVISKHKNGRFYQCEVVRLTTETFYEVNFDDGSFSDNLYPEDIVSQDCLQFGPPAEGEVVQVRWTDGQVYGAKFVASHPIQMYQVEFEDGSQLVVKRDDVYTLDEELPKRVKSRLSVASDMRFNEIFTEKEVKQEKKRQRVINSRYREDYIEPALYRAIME

outcome, inactive:
COc1cc2c(cc1OC)C(COc1ccc(F)cc1)NCC2 (centres undefined)
CC(C)CN(C(=O)c1ccc(N2CCCC2=O)cc1)c1c(N)n(Cc2ccccc2)c(=O)[nH]c1=O
OC(COc1ccc2ccccc2c1Br)Cn1cnc(-c2ccccc2)c1 (centres undefined)
COc1ccc2cc3cc(C(=O)N4CCN(C5CCCCC5)CC4)oc3nc2c1
C[C@@H]1CN([C@H](C)CO)C(=O)c2cccc(NS(=O)(=O)c3ccccc3)c2O[C@H]1CN(C)C
COC(=O)c1cc(C#N)c(OC)nc1C
CSc1ccc(-c2nc(CSCC(=O)N3CCOCC3)c(C)o2)cc1
O=C(N/N=C/c1cc([N+](=O)[O-])cc([N+](=O)[O-])c1O)/C(=C\c1cccs1)NC(=O)c1ccccc1
Cc1ccc(/C=N\NC(=O)c2cc([N+](=O)[O-])cc([N+](=O)[O-])c2)o1
COc1cc(C#N)c(N=C(SCC#N)N2CCOCC2)cc1OC
Cc1ccc(NC(=O)C(=O)NCCN2CCN(C(=O)C(c3ccccc3)c3ccccc3)CC2)cc1
COc1ccc(CCN2C(=O)CC(NNC(=O)c3ccccc3Br)C2=O)cc1 (centres undefined)
CNC(=O)/C(C#N)=C/c1c(N(Cc2ccccc2)Cc2ccccc2)nc2ccccn2c1=O
O=C(CSc1nnc(CNC(=O)c2ccccc2F)o1)NCCc1ccccc1
COc1ccc(NC(=O)C2OC3OC(C)(C)OC3C3OC(C)(C)OC23)cc1 (centres undefined)
C=CCOc1ccc(C(=O)NC2CCCCC2)cc1
Cc1cc(=O)[nH]c(CN2CCOCC2)n1
COc1ccc(N2CCN(C(=O)c3nn(C)c4c3CS(=O)(=O)c3ccccc3-4)CC2)cc1
O=c1cc(NC2CCCCCC2)[nH]c(=O)[nH]1
CCCc1nn2c(=O)cc(CSCC(=O)Nc3ccccc3)nc2s1
Cc1nnsc1C(=O)NNS(=O)(=O)c1ccccc1
CCC(=O)N1CCc2cc(S(=O)(=O)CCC(=O)Nc3cccc(F)c3)ccc21
C#CCOCCOCCOCCNc1nc(N2CCOCC2)nc(N2CCN(C(=O)[C@H](Cc3cc4ccccc4[nH]3)n3cc([C@@H](N)CC(C)C)nn3)CC2)n1
CC(=O)Nc1ccc(NC(=O)C2CCN(C(=O)c3cccs3)CC2)cc1
COc1ccc(NC(=S)N2CCC(C(=O)N3CCCCCC3)CC2)cc1
CCC(CC)NC(=O)CSc1nnc(-c2ccc(OC)cc2)n1C(C)C
Cc1ccc(CNC(=O)CCC2CCCN(Cc3ccc4cccc(F)c4n3)C2)o1 (centres undefined)
COc1ccc(/C=N/Nc2cc(=O)n(C)c(=O)n2C)cc1OC
CC1=NN(C(=O)Cc2ccccc2)C(O)(c2cccnc2)C1 (centres undefined)
C#CCOCCOCCOCCNc1nc(N2CCN(C(=O)[C@H](CCCCN)n3cc(CN)nn3)CC2)nc(N2CCN(C(=O)[C@H](CCC(=O)O)n3cc([C@@H](N)CCSC)nn3)CC2)n1
CCN(CC)C(=O)[C@H]1CC(CC(=O)NC/C=C(\C)CCC=C(C)C)C(=O)N2CCc3c([nH]c4ccccc34)[C@]12C (some centres undefined)
Cc1ccc(/C(N)=N/OC(=O)CCC2CCCCC2)cc1
O=c1cc(N2CCc3ccccc32)[nH]c(=O)n1-c1ccccc1
CCc1ncc(C)[nH]1
Cc1noc(C)c1COc1ccc(C(=O)NCC2CCCO2)cc1 (centres undefined)
O=c1cc(-c2ccc(O)c(O)c2)oc2c(C3O[C@H](CO)[C@@H](O)[C@H](O)[C@H]3O)c(O)cc(O)c12 (some centres undefined)
CCC(C)NC(=S)N1CCN(C)CC1 (centres undefined)
COc1cccc(NC(=O)N2CCN(c3cccc(C)c3)C(C)C2)c1 (centres undefined)
COC(=O)[C@]1(Cc2ccccc2)N[C@H](CN(C)C(=O)Nc2ccccc2)[C@@H]2C(=O)N(C)C(=O)[C@@H]21
O=C(NCc1nnc(SCC(=O)N2CCCC2)o1)c1ccccc1F
O=[N+]([O-])c1ccccc1N/N=C\c1ccccc1Cl
CCC(=O)Nc1ccccc1Nc1cc(C#N)c(C#N)cc1[N+](=O)[O-]
Cc1ccc(Nc2nnc(SCC(=O)N(C)C3CCS(=O)(=O)C3)s2)cc1 (centres undefined)
CCO[C@@H]1OC(C(=O)NC2CC2)=C[C@H](c2c[nH]c3ccccc23)[C@H]1CCCO
Cc1occc1-c1nnc(SCC(=O)c2cc3ccccc3oc2=O)o1
O=C(NCCCn1ccnc1)c1cc2c(ccc3ccccc32)o1
COc1ccccc1NC(=O)COC(=O)/C=C/c1cccs1
COc1ccccc1NC(=O)c1cccs1
Cc1ccc(C(=O)NCCCCNC(=O)c2ccc(C)o2)o1
COC(=O)C1=C(C)OC(N)=C(C#N)C1c1cc2cccc(C)c2nc1Cl (centres undefined)
CC(C)=CC(=O)O[C@@H]1Cc2c(ccc3ccc(=O)oc23)OC1(C)C
c1ccc2c(c1)ccc1nnc(-c3ccc4c(c3)OCO4)n12
CS(=O)(=O)N(CC(=O)N1CCCCCC1)c1ccccc1
C[C@H](CO)N1C[C@H](C)[C@@H](CN(C)Cc2ccncc2)Oc2c(NC(=O)Cc3ccccc3)cccc2C1=O
O=C(Nc1cccnc1)c1ccc2c(c1)C(=O)N(Cc1cccnc1)C2=O
CCOC(=O)CSc1nc2sc(C)c(C)c2c(=O)[nH]1
c1ccc(-c2nc(-c3ccco3)cs2)nc1
Cc1ccc(Nc2c(-c3ccccn3)nc3cc(C)ccn23)cc1
Cn1c(=O)c(-c2ccccc2)nn2c3ccccc3nc12
Clc1ccccc1Cn1nnc2c(NCCN3CCOCC3)ncnc21
Cc1ccc(NC(=O)c2cccc3c2C(=O)N(C2CCCCC2)C3)c(C)c1
Cc1ccc(S(=O)(=O)Nc2ccc3c(c2)C(=O)N([C@H](C)CO)C[C@H](C)[C@@H](CN(C)Cc2ccc(-c4ccccc4)cc2)O3)cc1
Cc1nn(C)c(N)c1C(O)(c1nccn1C)C(F)(F)F (centres undefined)
O=C(NCC(c1ccco1)N1CCCCC1)c1ccc(OCc2ccccc2)cc1 (centres undefined)

Source: PubChem BioAssay AID488840 (Broad Institute, 2010)
